Bioassay records deposited in PubChem by several laboratories.
S1P4 antagonist – human S1P4 receptor antagonism; inhibition, % at 4.98 µM; S1P4-expressing cells, antagonist mode, reporter read-out; O95977; 220,000 tested, 0.26% active; in the data active = inhibition above about 29%;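 note: 0% = wells stimulated with agonist and 100% = vehicle wells without agonist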
Hsp70 act – Hsp70 transcriptional activation, primary screen; HeLa Hsp70 promoter luciferase reporter, luminescence; scaled: vehicle 0, proteasome-inhibitor control 100%; 200,000 tested, 0.04% active; activation, % at 10 µM;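 active = activation above the mean across all tested compounds plus 3 SD, cutoff set per campaign, cut at about 5.5% in these data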;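 note: 100% = MG132 at 30 µM as the positive control and 0% = DMSO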
HSF-1 act – increases HSF-1 driven luciferase reporter signal | NIH3T3-HGL HSF-1 luciferase reporter, MG132, 8 h; 100% = twice DMSO control signal | AID 504408 | 300,000 tested, 1.7% active | activation, % at 9 µM;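 active = mean replicate activation of at least 50% with a set share of replicates each reaching 50%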;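 note: 0% = median of the neutral control wells and 100% = twice that signal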
HSF1 inhib – HSF1 inhibition; NIH3T3-HGL HSE-luciferase, MG132-induced, luminescence 8 h; active compounds read low; activity change, negative = inhibition, % at 7.5 µM (by protocol); 300,000 tested, 0.77% active;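 active = more than half of replicate wells show activity change below -50%, luminescence cut by over half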;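 note: luciferase reports HSF-1 transcriptional activity via heat shock element; 0% = median of DMSO wells and -100% = zero luminescence signal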
S1P3 antag – blocks the human S1P3 receptor; AID 485; CHO S1P3 NFAT-BLA reporter, FRET fluorescence, antagonist mode; 170,000 tested, 0.27% active; inhibition, % at 4.98 µM;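 active = inhibition above the plate cutoff, the mean inhibition of test wells on that plate plus 3 SD, cut at about 28% in these data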;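 note: cells challenged with S1P at its EC80 of 0.8 µM; blue over green emission ratio from cleaved BLA substrate after 4 h stimulation; 0% = S1P-stimulated wells and 100% = unstimulated DMSO-only wells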
Target sequence (Q99500 whole entry, looked up): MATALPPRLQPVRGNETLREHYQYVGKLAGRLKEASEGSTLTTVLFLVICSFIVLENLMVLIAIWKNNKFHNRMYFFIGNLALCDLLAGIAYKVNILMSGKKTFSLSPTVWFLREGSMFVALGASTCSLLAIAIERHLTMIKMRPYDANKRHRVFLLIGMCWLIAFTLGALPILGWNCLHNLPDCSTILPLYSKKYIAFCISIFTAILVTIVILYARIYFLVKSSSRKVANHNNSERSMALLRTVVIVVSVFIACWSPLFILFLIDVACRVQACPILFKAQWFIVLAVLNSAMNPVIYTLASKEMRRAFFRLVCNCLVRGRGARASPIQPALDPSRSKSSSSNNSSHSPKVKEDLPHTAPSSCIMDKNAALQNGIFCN
S1P4 ag – activates the human S1P4 receptor | O95977 | S1P4-expressing cell line, agonist reporter assay | activation, % at 4.98 µM | 220,000 tested, 0.35% active | AID 1509; in the data active = activation above about 11%;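 note: 0% = DMSO vehicle and 100% = reference agonist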
Starred values were filed as active, the others as inactive; / = no result given. This is a sample that favours compounds with a hit; in the whole collection about 2.9% have one here.

SMILES | S1P4 antagonist | Hsp70 act | HSF-1 act | HSF1 inhib | S1P3 antag | S1P4 ag
O=C(COC(=O)C1=COCCO1)Nc1ccc2c(c1)OCO2 | -11 | -1 | -72 | -63* | 2 | 0
Cc1ccc(C(=O)Oc2oc(-c3ccco3)nc2C=Nc2ccc(Cl)cc2)cc1 | -12 | 0 | 86* | 53 | / | 0
CCOC(=O)N1CCN(S(=O)(=O)N2CCCC(C(=O)NCc3ccccc3Cl)C2)CC1 (stereo not given) | / | / | -64 | -53* | / | /
CCN(CC)c1ccc2cc(C(=O)Nc3ccc(-n4cnnn4)c(OC)c3)c(=O)oc2c1 | / | / | / | / | -24 | /
COc1cc(OC)cc(C(=O)NC(=S)NCc2ccco2)c1 | 16 | 0 | 121* | 67 | / | -1
COc1ccc(-c2nnn(CC(=O)NCCc3ccc(OC)c(OC)c3)n2)cc1 | 7 | 0 | -6 | 2 | -7 | -1
CN(C(=O)CCc1ccccc1)c1nnc(-c2ccncc2)s1 | 3 | 0 | 18 | 3 | -11 | 0
CC(OC(=O)c1cnc2ccccc2n1)c1ccccc1Cl (stereo not given) | / | / | 35 | 16 | / | /
CCc1nnc(NC(=O)CSc2nc3cccnc3n2Cc2ccccc2)s1 | -23 | 0 | 47 | 20 | / | 0
COc1cc(C(=O)NCCc2ccc(F)cc2)ccc1OCC(=O)N1CCOCC1 | / | / | 54* | 26 | / | /
CNC(=O)COc1ccc(C=O)cc1OC | -12 | 0 | 10 | 3 | -12 | -1
O=C(NCCc1ccc(Cl)cc1)c1cc2ccccn2n1 | 1 | / | 33 | 21 | -18 | -1
Cc1ccc2nsnc2c1S(=O)(=O)N1CCOCC1 | 1 | 0 | 9 | 0 | / | -2
CC(=O)Nc1ccc2ccccc2c1 | -7 | 0 | 18 | 8 | / | 1
CSCCC(N=C1NS(=O)(=O)c2ccccc21)C(=O)N1CCCC(C(N)=O)C1 (stereo not given) | / | / | -11 | -6 | / | /
Cc1ccc(N2CC(C(=O)OCC(=O)NNC(=O)c3ccccc3)CC2=O)cc1 (stereo not given) | / | / | 2 | 0 | / | /
O=C(N/N=C/c1ccccc1F)c1ccc(COc2ccccc2Cl)o1 | -28 | 0 | 12 | -8 | 5 | 3
COc1ccc(OC)c(C2CC(c3ccccc3)=NN2C(=S)Nc2ccccc2)c1 (stereo not given) | 2 | / | 0 | 1 | 9 | 0
Oc1ccc2ccccc2c1CN1CCOCC1 | 3 | / | 83* | 71 | -9 | -1
CN(C)c1ccc(/C=N/NC(=O)C2COc3ccccc3O2)o1 (stereo not given) | -21 | 0 | -84 | -78* | -10 | 0
CC(=O)N/C(N)=N/c1nc2cc([N+](=O)[O-])ccc2o1 | -6 | / | 72* | 23 | -1 | 0
COc1cccc(C(=O)NCC(=O)N/N=C/c2cccs2)c1 | -4 | 0 | 7 | -4 | -33 | -3
O=C(Nc1ccc(F)cc1)c1csc(Cc2ccccc2)n1 | 0 | 0 | 59* | 38 | -11 | 1
COC(=O)c1sc2nc(-c3ccco3)ccc2c1N | 3 | 0 | 56* | 39 | 3 | 4
COc1ccc(Br)cc1/C=N/NC(=O)CN1CCCCC1 | / | / | 4 | 3 | / | /
SMILES | S1P4 antagonist | Hsp70 act | HSF-1 act | HSF1 inhib | S1P3 antag | S1P4 ag
O=C(COc1ccccc1)NC(=S)Nc1cccc2cc(O)ccc12 | / | / | 85* | 66 | / | /
O=C1C(c2cc(=O)c3ccccc3[nH]2)=C(O)c2ccccc21 | -8 | 0 | 65* | 26 | -9 | 1
Cc1ccc(-c2nc3ccc([N+](=O)[O-])cc3[nH]2)cc1 | -9 | 0 | 61* | 50 | 1 | 0
COc1ccccc1N1CCN(/N=C/C=C\c2ccco2)CC1 | 8 | 0 | 80* | 55 | / | -2
COc1ccc2nc(NC(=O)CN3CCOCC3)sc2c1 | 5 | 0 | -91 | -89* | / | 0
Cc1nc(-c2ccccc2)nc(-c2ccccc2)n1 | / | / | -3 | -4 | / | /
Nc1sc(-c2ccccc2)cc1-c1n[nH]c(=S)n1C1CCCCC1 | -11 | / | 84* | 72 | -1 | 0
Cc1ccc(Cn2ncc(Cl)c(Cl)c2=O)cc1 | -26 | 0 | 37 | 26 | -8 | 1
Cc1cccc(NC(=O)CSc2nnc(-c3ccco3)c(-c3ccco3)n2)c1C | -4 | 0 | 89* | 57 | / | 1
O=C(N/N=C/C(Br)=C/c1ccccc1)c1cnccn1 | 22 | / | 259* | 166 | -13 | 0
COCCN1Cc2cccc(C(=O)Nc3ccc4c(c3)OCCO4)c2C1=O | -12 | 0 | -56 | -52* | -22 | -3
Cn1c(CNc2cccc(Cl)c2)nnc1SCC#N | -2 | 0 | 73* | 27 | 3 | 1
COc1ccc(-c2noc3c2-c2nc(-c4ccc(Br)cc4)sc2CC3)cc1 | / | / | -10 | -7 | / | /
CC(=O)c1ccc(NC(=S)N2CCCCCC2)cc1 | -6 | 0 | 13 | 10 | -8 | 0
CC(NC(=O)c1ccc(CS(C)(=O)=O)cc1)c1cccc2ccccc12 (stereo not given) | / | / | 12 | 3 | / | /
CC12COC3(C(=O)Nc4ccc5ccccc5c4)CC1CCC32C (stereo not given) | 0 | 0 | 62* | 31 | -15 | -1
CCCCOc1ccc(-c2cn3ccccc3n2)cc1[N+](=O)[O-] | -29 | 0 | 63* | 37 | 5 | 1
N/C(=N\OC(=O)COc1cc(Cl)c(Cl)cc1Cl)c1ccccn1 | 7 | 0 | 93* | 40 | -6 | 2
CN1CCCN(Cc2ccccc2Br)CC1 | / | / | 7 | -5 | / | /
COc1ccc(/C=C/C(=O)Nc2ccccc2C(=O)O)cc1 | 0 | -1 | -43 | -39 | -9 | 2
c1ccc(-c2cc(CSc3nc4ccccc4[nH]3)on2)cc1 | -12 | 0 | 61* | 41 | 3 | 1
CCOc1ccc(NCC(=O)c2ccc(C)cc2)cc1 | -9 | 0 | -60 | -54* | 8 | 0
Oc1ccc(Cl)cc1C=Nc1ccc(Br)cc1 | 10 | 0 | 20 | 15 | -5 | 1
CCc1ccc(OCC(=O)N2CCc3ccccc32)cc1 | / | / | 65* | 24 | / | /
O=C(Nc1ccc2c(c1)CCC2)c1cnc(Cl)c(Cl)c1 | -22 | 0 | 58* | 39 | 6 | 2
Oc1c(CN2CCOCC2)cc(COCc2ccccc2)c2cccnc12 | -19 | 0 | -82 | -78* | -4 | 0
COC(=O)c1ccc(NC(=O)C2C3C=CC(C3)C2C(=O)O)cc1 (stereo not given) | / | / | -53 | -52* | / | /
